Compound activity deposited in PubChem BioAssay by The Scripps Research Institute Molecular Screening Center.
In the library only some 3.5% were active in any assay of this set; here they are far more common.
FBW7 activator: activators of human E3 ligase FBW7 | 650,000 compounds, 0.13% hits | Q969H0 | normalized activity (activation), % at 26.1 µM | AlphaScreen FBW7–phospho-cyclin E peptide binding, activator screen; in the data active = normalized activity above about 1.9%;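 also: purified mutant Fbw7 with reduced substrate affinity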
Target sequence (Q969H0 whole entry, looked up): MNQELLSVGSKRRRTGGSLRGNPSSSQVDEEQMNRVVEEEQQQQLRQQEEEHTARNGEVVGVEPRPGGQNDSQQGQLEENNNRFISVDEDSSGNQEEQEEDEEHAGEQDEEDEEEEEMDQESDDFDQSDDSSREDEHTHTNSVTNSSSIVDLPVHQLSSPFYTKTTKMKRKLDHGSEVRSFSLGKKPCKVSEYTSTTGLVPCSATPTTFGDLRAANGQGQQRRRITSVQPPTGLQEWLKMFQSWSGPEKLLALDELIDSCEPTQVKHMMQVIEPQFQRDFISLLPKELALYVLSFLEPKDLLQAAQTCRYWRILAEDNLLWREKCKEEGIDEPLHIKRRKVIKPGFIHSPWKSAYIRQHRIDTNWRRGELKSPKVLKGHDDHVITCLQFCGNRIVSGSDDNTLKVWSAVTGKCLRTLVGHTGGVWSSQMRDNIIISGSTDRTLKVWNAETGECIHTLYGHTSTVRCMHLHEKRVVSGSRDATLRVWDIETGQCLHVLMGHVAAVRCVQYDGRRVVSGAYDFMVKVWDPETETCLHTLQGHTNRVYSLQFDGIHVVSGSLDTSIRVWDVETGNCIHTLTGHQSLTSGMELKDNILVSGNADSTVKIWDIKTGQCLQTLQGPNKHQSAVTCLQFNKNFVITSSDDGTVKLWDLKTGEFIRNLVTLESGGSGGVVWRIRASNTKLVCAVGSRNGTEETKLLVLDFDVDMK
GPR151 ag: human GPR151 activation. activation, % at 11.2 µM. 650,000 compounds, 1% hits. PathHunter beta-arrestin GPR151 cells, luminescence. Q8TDV0; in the data active = activation above about 4.9%;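 also: 0% = median of compound wells and 100% = cells with positive control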
MITF primary: inhibitors of human MITF. O75030. inhibition, % at 2.6 µM. 650,000 compounds, 0.91% hits. AID 1259374. AlphaScreen MITF homodimerization, bead proximity signal; in the data active = inhibition above about 50%;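 also: 0% = vehicle wells with protein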
TEAD-YAP inh: TEAD-YAP interaction inhibition; HEK-TIYL cells, TEAD-Gal4/YAP UAS-luciferase luminescence; inhibition, % at 9.12 µM; 640,000 compounds, 1.4% hits; in the data active = inhibition above about 32%;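 also: 0% = median of test compound wells and 100% = reference inhibitor wells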
An asterisk follows results filed as active.

SMILES	FBW7 activator	GPR151 ag	MITF primary	TEAD-YAP inh
CC(=O)N(c1cccc2ccccc12)S(=O)(=O)c1ccc(Cl)cc1	1	-1	-5	4
COc1ccccc1-c1nc2n(n1)C(c1ccc(Cl)cc1)C1=C(CCCC1=O)N2 (stereo unspecified)	0	-2	-5	-4
CCOC(=O)N1CC=C2C(C#N)=C(N)C(C#N)(C#N)C(C)C2C1 (stereo unspecified)	0	1	9	68*
c1nc2nc(Nc3ccc(N4CCOCC4)cc3)nc(Nc3ccc4c(c3)OCO4)c2[nH]1	1	0	21	45*
CCOCc1cc(CN2CCN(c3ccccc3OC)CC2)c(O)c2ncccc12	-1	0	91*	10
O=C(N/N=C/c1cc(I)ccc1O)c1ccccc1O	0	0	-10	67*
Cc1c(-c2cnn(C)c2)ccc2cnc(Nc3ccc(-n4cnc(N5CCOCC5)n4)cc3)nc12	0	2	14	29
CCOC(=O)N1CCN(c2cc(-c3cncc(-c4ccccc4)c3)nc(C)n2)CC1	0	0	2	-6
CN(C1CCCCC1)S(=O)(=O)c1ccc(NC(=O)c2ccc(F)cc2)cc1	0	5	8	4
COc1ccccc1NC(c1cccnc1)c1ccc2cccnc2c1O (stereo unspecified)	-2	0	76*	3
CCC(C)NC(=O)C1=C(C)C(=O)OC12CCCCCC2 (stereo unspecified)	0	-1	15	8
Cc1ccc(NC(=O)CSC2=C(C#N)C(c3ccc(C)cc3)CC(=O)N2)cc1 (stereo unspecified)	0	-1	8	-3
Cc1ncn(-c2ccc(Nc3nccc(-c4cc(N5CCOCC5)cc(S(C)(=O)=O)c4)n3)cc2)n1	0	0	-1	41*
COc1ccc(N2C(=O)CC(Sc3nc(C)c4ccccc4n3)C2=O)cc1 (stereo unspecified)	1	0	-4	53*
O=C(N/N=C\C(Br)=C\c1ccccc1)c1ccccn1	0	-2	-5	0
CC(=O)c1cccc(Nc2nc(=S)[nH]c3ccccc23)c1	0	0	2	61*
CCOc1ccc(N(CC(=O)N2CCOCC2)S(C)(=O)=O)cc1	2.1*	-2	18	14
COc1ccc(-c2nc3ccc(C(=O)NCc4cccnc4)cc3nc2-c2ccc(OC)cc2)cc1	0	1	8	45*
O=C1C(Cl)=C(Nc2cccc(O)c2)C(=O)N1c1cccc(Cl)c1Cl	0	-1	10	53*
CC(C)(C)c1ccc(C(=O)Nc2nnc(SCC(=O)O)s2)cc1	0	-1	-8	71*
COc1cccc(C2NC(=O)NC(C)=C2C(=O)OCc2ccc(C)cc2)c1 (stereo unspecified)	1	1	22	0
Cc1nc(C)n(-c2ccc(Nc3ncc(Br)c(-c4cnn(C)c4)n3)cc2)n1	0	0	8	77*
CCCNC(=O)Cn1cnc2sc(C(=O)NCCCOC)c(C)c2c1=O	3.2*	-2	-1	-3
c1ccc(-c2nccc(Nc3ccc(N4CCOCC4)cc3)n2)cc1	0	-2	-4	-44
CC(=O)N[C@@H](Cc1cccc(C)c1)c1nc2ncc(-c3ccncc3)cc2[nH]1	0	-1	-4	46*
SMILES	FBW7 activator	GPR151 ag	MITF primary	TEAD-YAP inh
Oc1oc(-c2ccccc2F)nc1C=Nc1ccccc1Cl	0	-2	18	-13
COC(=O)c1c(NC(=O)COc2ccccc2Cl)sc2c1C(C(=O)OC)CC2 (stereo unspecified)	0	0	3	-14
Cc1c(Cc2ccc3c(c2)OCO3)sc(NC(=O)CCc2ccccc2)c1C(N)=O	0	2	-12	56*
Cc1nc2c(oc3ccc(Br)cc32)c(=O)o1	0	-1	2	0
Cc1ccc([N+](=O)[O-])cc1S(=O)(=O)Nc1cc(SCC(=O)O)c(O)c2ccccc12	-1	0	65*	-3
O=C1NC(=S)N(c2ccc(Cl)cc2)C(=O)/C1=C\c1ccoc1	0	-2	34	10
Nc1nccc(-c2ccc3nc(C4COc5ccc(C(=O)NCc6ccccc6)cc5C4)[nH]c3c2)n1 (stereo unspecified)	0	-2	4	-5
COc1ccc(CNC(=O)c2cnc3ccccn23)cc1	0	0	8	-11
Cc1cccc(C(=O)Nc2cccc(-c3nc4ccccc4s3)c2)c1	0	0	-7	0
CCOc1cc(C(=O)N2CCN=C2SCC)cc(OCC)c1OCC	0	0	15	10
O=C(CN1CCCC(c2ncncc2-c2ccncc2)C1)N1CCc2ccccc21 (stereo unspecified)	0	0	18	-2
Oc1cccc(-c2cnc3c(Nc4ccc5[nH]ccc5c4)nccn23)c1	0	-2	-9	97*
CCc1ccccc1N1C(=O)C2C(c3ccccc3)CCC(c3ccccc3)C2C1=O (stereo unspecified)	0	-2	-4	-11
CC1CCC(C(C)C)C(OC(=O)Cn2c[n+](CC(=O)OC3CC(C)CCC3C(C)C)c3ccccc32)C1 (stereo unspecified)	0	1	14	5
Nc1ccc(-c2nc3ccc(C(=O)O)cc3s2)cc1	0	-9	-10	75*
O=C(Cn1ccc(C(F)(F)F)n1)N/N=C/c1ccc(O)c(O)c1O	-1	0	65*	0
CCCc1ccc(C(=O)Nc2cnc3ccccc3c2)cc1	0	-5	12	70*
CC1=C(C(=O)OCc2ccccc2)C(c2cn(-c3ccccc3)nc2-c2ccc(F)cc2)C(C(=O)OCc2ccccc2)=C(C)N1	1.9*	1	34	-9
Cc1ncn(-c2ccc(Nc3ncc(Cl)c(Nc4ccccc4-c4ncn(C)n4)n3)cc2)n1	0	0	-3	1
COc1ccc(/C=C2/SC(=S)N(N)C2=O)cc1OC	0	2	8	-11
COc1ccc(CCNc2nc(Nc3ccc4ncccc4c3)nc3nc[nH]c23)cc1	0	0	15	50*
Fc1ccc(-c2cnc3ccc4ccncc4c3c2)cc1	0	0	16	-8
COc1ccc(CN2C[C@@H]3C[C@@H](c4ccccc4C)N4CCC[C@@]34C2=O)cc1	0	-2	4	-6
CCCCOc1ccc(-c2nn(-c3ccccc3)cc2/C=c2\sc3nc(=O)c(Cc4ccccc4)nn3c2=O)cc1C	0	-1	76*	4
Cc1cncc2c(S(=O)(=O)N3CCCN(C(=O)CN)C[C@@H]3C)cccc12	0	3	11	-7
SMILES	FBW7 activator	GPR151 ag	MITF primary	TEAD-YAP inh
N#Cc1cccc(NC(=O)CCCc2ccccc2)c1	0	0	-12	-41
COc1cccc(C2C(C#N)=C(N)Oc3ccc4ccccc4c32)c1 (stereo unspecified)	0	-1	17	50*
CC(C)COC(=O)c1ccc(NC(=O)c2ccncc2)cc1	0	1	8	33*
CCc1ccc(C2CC(=O)NC(SCC(=O)OC(C)C)=C2C#N)cc1 (stereo unspecified)	0	1	13	3
COc1ccccc1C(NC(C)=O)c1cc([N+](=O)[O-])c2cccnc2c1O (stereo unspecified)	-1	0	85*	-8
COC(=O)c1c(C)oc2ccc(N(C(=O)c3ccncc3)S(=O)(=O)c3ccc(Cl)cc3)cc12	0	2	12	4
COc1ccc(C)cc1S(=O)(=O)N(CC(=O)O)c1ccc(Cl)c(Cl)c1	0	1	5	9
